The text below walks through data of PubChem BioAssay (Tox21).

Inconclusive results are not listed. A call without a number means that no potency is given here. A number with no mark means an inactive call. The source made the active and inactive calls. Unless noted, calls follow the shape of the full dose curve.

In the first test the target is D(2) dopamine receptor (Homo sapiens) (UniProt P14416). The test is described as follows: Dopamine D2 receptor (DRD2) small molecule agonists, cell-based qHTS assay (AID 1963594). Also: nearly all actives have a fitted effect of over 35% in size. Conditions: HEK293-DRD2 cAMP HTRF, agonist mode, 30 min; series mostly up to 92.4 µM; activation: at the top concentration. An outline of the steps: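 HEK293 cells stably expressing human DRD2, pre-treated with PDE inhibitor Ro20-1724 (0.1 mM final) and compound 10 min at room temperature, then stimulated with NKH477 (200nM […]) for 30 min. cAMP read by HTRF (665/620 nm).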
Chain of D(2) dopamine receptor (Homo sapiens) (P14416 whole entry, looked up): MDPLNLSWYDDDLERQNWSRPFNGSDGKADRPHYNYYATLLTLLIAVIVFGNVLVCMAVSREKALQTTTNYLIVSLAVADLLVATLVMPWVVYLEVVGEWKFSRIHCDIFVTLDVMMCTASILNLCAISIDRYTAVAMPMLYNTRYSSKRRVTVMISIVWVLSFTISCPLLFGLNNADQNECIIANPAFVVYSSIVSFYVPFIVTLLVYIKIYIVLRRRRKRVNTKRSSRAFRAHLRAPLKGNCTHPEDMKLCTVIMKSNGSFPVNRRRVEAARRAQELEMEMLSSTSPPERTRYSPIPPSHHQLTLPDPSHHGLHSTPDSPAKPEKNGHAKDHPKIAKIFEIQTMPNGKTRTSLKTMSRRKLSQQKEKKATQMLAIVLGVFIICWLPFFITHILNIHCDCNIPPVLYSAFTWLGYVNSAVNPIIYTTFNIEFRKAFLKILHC
(qHTS replaces the single test concentration by a dilution series.)
Take `CC(C)(Oc1ccc(C2CC2(Cl)Cl)cc1)C(=O)O` (centres undefined): the Potency entry was “inactive”. Still for that read-out and setting: then `OC[C@@H](O)[C@@H](O)[C@H](O)[C@@H](O)CO`, with “inactive”; and `OC(Cn1cncn1)(Cn1cncn1)c1ccc(F)cc1F`, with “inactive”.

On to `OCCO`, for which the Potency entry is “inactive”.

Regarding `NS(=O)(=O)c1cc2c(cc1Cl)NCNS2(=O)=O`, the Potency entry is “inactive”. For `O=C(O)Cc1ccccc1Nc1c(Cl)cccc1Cl`, the Potency result was “inactive”.

Regarding `CC(C)(C#N)c1cc(Cn2cncn2)cc(C(C)(C)C#N)c1`, the Potency result was “inactive”. Same read-out and setting: then `C[C@]12CC[C@@H]3c4ccc(O)cc4CC[C@H]3[C@@H]1C[C@@H](O)[C@@H]2O`, with “inactive”. On the same count and under the same terms, then `CC[C@H](C)C(=O)O[C@H]1C[C@@H](C)C=C2C=C[C@H](C)[C@H](CC[C@@H]3C[C@@H](O)CC(=O)O3)[C@H]21`, with “inactive”; and `Cc1nnc(NS(=O)(=O)c2ccc(N)cc2)s1`, with “inactive”. On the same count and under the same terms, then `NC(=O)c1ccccc1O`, with “inactive”. Turning to `CC(C)Cc1ccc(C(C)C(=O)O)cc1` (centres undefined), the Potency entry was “inactive”. Still for that read-out and setting: under `CC(C)(Oc1ccc(Cl)cc1)C(=O)O` stands “inactive”. Still for that read-out and setting: then `COc1ccccc1OCC(O)CO` (centres undefined), with “inactive”. Still for that read-out and setting: then `NC(=O)c1cccnc1`, with “inactive”. For `CC(=O)[C@@]1(O)CC[C@H]2[C@@H]3C[C@H](C)C4=CC(=O)C=C[C@]4(C)[C@@]3(F)[C@@H](O)C[C@@]21C`, the “activation” value is -1.1%.

In the case of `CC(=O)Nc1nnc(S(N)(=O)=O)s1`, the Potency result is “inactive”. With `NNCCc1ccccc1`, the Potency entry is “inactive”. Same read-out and setting: under `CCOC(N)=O` stands “inactive”; under `CCCCCCc1ccc(O)cc1O`, “inactive”.

The target is the same in the next test. As to the kind of experiment: Dopamine D2 receptor (DRD2) small molecule antagonists, cell-based qHTS assay (AID 1963595; active = well fitted inhibition curve with a large enough effect in the signal ratio in the repeat runs, with a control signal flat; the % refers to the signal ratio). Particulars: HEK293-DRD2 cAMP HTRF antagonist mode; series mostly up to 92.4 µM; activity change, negative = inhibition: at the top concentration. The procedure, abridged: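 In this cell-based antagonist screen, compounds act for 10 min at room temperature before a 30 min challenge with 12 nM quinpirole and 200 nM NKH477. cAMP is quantified by HTRF competition in DRD2-HEK293 cells containing 0.1 mM Ro20-1724.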
On to `O=C1O[C@H]([C@H](O)CO)C(O)=C1O`, for which the Potency result is “inactive”.

Regarding `COC(=O)c1ccc(O)cc1`, the Potency entry was “inactive”. `S=c1nc[nH]c2nc[nH]c12`: the Potency entry is “inactive”. On to `C[C@]12CCC(=O)C=C1CC[C@@H]1[C@@H]2C(=O)C[C@@]2(C)[C@H]1CC[C@]2(O)C(=O)CO`, for which the Potency entry was “inactive”. On the same count and under the same terms, then `C/C=C/C(=O)N(CC)c1ccccc1C`, with “inactive”.

With `O=c1c(-c2ccc(O)cc2)coc2cc(O)cc(O)c12`, the Potency result is “inactive”.

For `CN(N=O)C(=O)N[C@@H]1[C@@H](O)[C@H](O)[C@@H](CO)O[C@@H]1O`, the Potency result was “inactive”. Still for that read-out and setting: then `CCCCC1C(=O)N(c2ccccc2)N(c2ccccc2)C1=O`, with “inactive”; and `CC12CCC(CC1)C(C)(C)O2`, with “inactive”; and `OC[C@@H](O)[C@@H](O)[C@H](O)[C@H](O)CO`, with “inactive”.

As to `CCCN(CCC)S(=O)(=O)c1ccc(C(=O)O)cc1`, the Potency entry is “inactive”. On to `Cc1ncc([N+](=O)[O-])n1CCO`, for which the Potency result is “inactive”.

As for `CCCCOC(=O)c1ccc(N)cc1`, the Potency result is “inactive”. Same read-out and setting: under `C#C[C@]1(O)CC[C@H]2[C@@H]3CCC4=CC(=O)CC[C@@H]4[C@H]3CC[C@@]21CC` stands “inactive”; under `c1ccc2c(c1)c1cccc3ccc4cccc2c4c31`, “inactive”. On the same count and under the same terms, under `CC1(C)O[C@@H]2C[C@H]3[C@@H]4C[C@H](F)C5=CC(=O)CC[C@]5(C)[C@H]4[C@@H](O)C[C@]3(C)[C@]2(C(=O)CO)O1` stands “inactive”; under `CC(C)=CCC/C(C)=C/CO`, “inactive”; under `CN1C(C(=O)Nc2ccccn2)=C(O)c2ccccc2S1(=O)=O`, “inactive”.

With `Cc1noc(NS(=O)(=O)c2ccc(N)cc2)c1C`, the Potency result was “inactive”.

As for `Cc1cc(=O)n(-c2ccccc2)n1C`, the Potency result was “inactive”. On the same count and under the same terms, then `CC(C)(Oc1ccc(C2CC2(Cl)Cl)cc1)C(=O)O` (centres undefined), with “inactive”. For `OC[C@@H](O)[C@@H](O)[C@H](O)[C@@H](O)CO`, the “activity change, negative = inhibition” value is 11.2%. For `OC(Cn1cncn1)(Cn1cncn1)c1ccc(F)cc1F`, the Potency result is “inactive”. On the same count and under the same terms, then `OCCO`, with “inactive”. Same read-out and setting: then `NS(=O)(=O)c1cc2c(cc1Cl)NCNS2(=O)=O`, with “inactive”; and `O=C(O)Cc1ccccc1Nc1c(Cl)cccc1Cl`, with “inactive”; and `CC(C)(C#N)c1cc(Cn2cncn2)cc(C(C)(C)C#N)c1`, with “inactive”. In the case of `C[C@]12CC[C@@H]3c4ccc(O)cc4CC[C@H]3[C@@H]1C[C@@H](O)[C@@H]2O`, the Potency entry was “inactive”. Still for that read-out and setting: under `CC[C@H](C)C(=O)O[C@H]1C[C@@H](C)C=C2C=C[C@H](C)[C@H](CC[C@@H]3C[C@@H](O)CC(=O)O3)[C@H]21` stands “inactive”. For `Cc1nnc(NS(=O)(=O)c2ccc(N)cc2)s1`, the Potency entry was “inactive”. Same read-out and setting: then `NC(=O)c1ccccc1O`, with “inactive”; and `CC(C)(Oc1ccc(Cl)cc1)C(=O)O`, with “inactive”. On the same count and under the same terms, under `COc1ccccc1OCC(O)CO` (centres undefined) stands “inactive”; under `NC(=O)c1cccnc1`, “inactive”.

On to `CC(=O)[C@@]1(O)CC[C@H]2[C@@H]3C[C@H](C)C4=CC(=O)C=C[C@]4(C)[C@@]3(F)[C@@H](O)C[C@@]21C`, for which the Potency entry was “inactive”. With `CC(=O)Nc1nnc(S(N)(=O)=O)s1`, the Potency result was “inactive”. Same read-out and setting: then `NNCCc1ccccc1`, with “inactive”; and `CCOC(N)=O`, with “inactive”.

As for `CCCCCCc1ccc(O)cc1O`, the “activity change, negative = inhibition” value is -17.7%.
